# Test results taken from PubChem BioAssay AID1345083 (National Center for Advancing Translational Sciences (NCATS), 2018).
# Among all 94,000 compounds or so, about 6,200 (6.6%) were called active. Roughly 31% stayed inconclusive and do not appear here. For the sample, actives were picked, then their nearest neighbours and some compounds at random. A number with no mark means an inactive call. The call rests on the fitted dose curve; in most records, active means well fitted inhibition curve with a large enough effect; inconclusive means small, poorly fitted or top-dose-only effect; inactive means flat fitted curve, though single readings scatter.
# Assay: Cytotoxic Profiling in HEK 293 Cell Line of Diverse Libraries Using Quantitative High-Throughput Screening; further: nearly all actives have a fitted effect of over 60% in size
# Details: HEK 293 viability, ATP luminescence (CellTiter-Glo), 48-72 h; series mostly up to 115 µM; activity change, negative = cytotoxicity: at the top concentration
# Summary of the method: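 HEK 293 cells seeded at 250 cells/well were exposed to compound for 48 or 72 hr at 37 degree Celsius. Viability taken as ATP content by CellTiter-Glo luminescence.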
# On the % scale 0 is the no-effect control and ±100 the full control effect; potency means the concentration at half of the fitted maximal effect.
Compound,Potency,"activity change, negative = cytotoxicity",outcome
CN(Cc1ccc(-c2ccccc2)cc1)C(=O)c1ccccc1F,89.1 µM (active),–,–
COCCC1(NS(C)(=O)=O)CCN(C(=O)c2ccc(C#N)cc2)CC1,–,1.21%,–
COC(=O)[C@@H]1Cc2c([nH]c3ccccc23)[C@H]2C[C@H](NCCNC(C)=O)C[C@@H](c3ccc(C)cc3)N21,25.1 µM (active),–,–
CC1=C[C@@H](CNC2CCN(C)CC2)[C@H](C(C)C)C[C@H]1Cc1nc2ccccc2[nH]1,28.2 µM (active),–,–
O=C(c1cccc(F)c1)N1CCCC(c2nccn2Cc2cscn2)C1 (stereo not drawn),–,–,inactive
Cc1noc(-c2ccc(OC3CN(C(=O)C4CCOC4)C3)cc2)n1 (stereo not drawn),–,-28.8%,–
CCCNC(=O)N1CCOC[C@H](Oc2cccnc2)C1,–,2.59% [at 230 µM],–
COCc1cccc(C(=O)N2CC[C@@](C)(O)[C@@H](O)C2)n1,–,-0.59%,–
O=C(c1cn[nH]c1-c1ccccc1)N1CCC2(CC1)CC(O)CCO2 (stereo not drawn),–,-1.3%,–
CCC(C)NC(=O)C1(c2ccc(NS(C)(=O)=O)cc2)CCCCC1 (stereo not drawn),–,-8.9%,–
Cc1cnc(C(=O)N2CC[C@H](CO)[C@H](N(C)C)C2)cn1,–,-7.91%,–
Cc1ccc(C2Cn3nnc(C(=O)N4CCN(C(=O)COc5cccc(C)c5)CC4)c3CO2)cc1 (stereo not drawn),–,11.9%,–
N#Cc1ccc(CN2C[C@@H]3C[C@H]2C(=O)Nc2ccccc2O3)cc1,–,-16.4% [at 172 µM],–
Cc1oc2c(c1C(=O)NC1CCN(C)CC1)CN(C)CC2,–,1.61%,–
Cc1ccc(Cl)cc1NC(=O)N1C[C@@H](F)C[C@H]1C(=O)N1CCCCC1,–,0.438%,–
Cc1ccccc1CN1CCCn2nc(C)c(-c3cccnc3N3CCOCC3)c21,70.8 µM (active),–,–
CCC(CC)C(=O)N[C@H]1C[C@@H](Cc2cc(COc3ccccc3)on2)C1(C)C,31.6 µM (active),–,–
CSc1cccc(CN(C)C(=O)CC2COCCN2)c1 (stereo not drawn),–,-17.4%,–
CCN1C(=O)COC[C@@H]1C(O)c1ccc(NC(=O)Cc2ccc(OC)cc2)cc1 (stereo partly drawn),–,-8.19% [at 172 µM],–
CN1CCCCCC1C(=O)NCc1cccnc1Oc1ccccc1F (stereo not drawn),–,-23.7%,–
CC1(C(=O)N2CCN(Cc3ccccc3)CC2)CCOCC1,–,-6.51% [at 172 µM],–
COc1cccc(CN2CC(O)CN(S(C)(=O)=O)CC2=O)c1OC (stereo not drawn),–,-15.1%,–
CN(Cc1cccn1C)Cc1ccnn1C,100 µM (active),–,–
O=C(NCC1CCN(c2cc(-c3ccc(Cl)cc3)[nH]n2)CC1)c1ccc(=O)[nH]c1,–,-5.24%,–

Compound,Potency,"activity change, negative = cytotoxicity",outcome
O=[S+]([O-])(c1cccs1)N1CCN(c2nccc(Nc3ccccc3F)n2)CC1,35.5 µM (active),–,–
NS(=O)(=O)c1ccc(F)c(C(=O)N[C@@H]2c3ccccc3C[C@@H]2O)c1,inactive,–,–
COc1ccc2nc([C@H]3CCN(Cc4ccc(NC(C)=O)cc4)C3)[nH]c2c1,–,-26.9% [at 172 µM],–
Cc1noc(C)c1[S+](=O)([O-])NC1CCN(Cc2ccc(-c3ccsc3)cc2)C1 (stereo not drawn),39.8 µM (active),–,–
CC1(c2ccccc2)N(Cc2ncccn2)C(=O)OC12CCN(CCCc1ccccc1)CC2 (stereo not drawn),–,-16.8%,–
Cc1cn2nc(C(=O)NCc3cccs3)cc2c(N2CCCC2)n1,–,4.06%,–
CNC(=O)[C@@H]1C[C@@H](O)CN1C1CCN(C(=O)C2(c3ccccc3)CC2)CC1,–,-19.2%,–
CC(C)S(=O)(=O)N1CCC(OCc2noc(C3CCCO3)n2)CC1 (stereo not drawn),–,0.452%,–
Cc1ccc(CN[C@@H]2CO[C@H](CNC(=O)N3CCOCC3)[C@H]2O)cc1,–,–,inactive [at 172 µM]
CC(C)CN1CC2(CCN(C(=O)c3conc3-c3ccccc3)CC2)CC1=O,–,–,inactive
CCCN(CC1CCOC1)S(=O)(=O)c1ccccc1Cl (stereo not drawn),–,-22.3%,–
COC(=O)N1CCCC(C(=O)N2CCC3(CC2)CC(=O)Nc2ccccc2O3)C1 (stereo not drawn),–,-25.2%,–
C#CCNC(=O)C[C@@H]1O[C@H](CNC(C)=O)[C@@H](O)[C@H]1O,–,–,inactive [at 230 µM]
Oc1ccccc1CN1CCOC[C@H]1c1ncc(-c2ccc(C(F)(F)F)cc2)[nH]1,70.8 µM (active),–,–
CNC(=O)c1cc(C)nc2onc(C3CCCN3C(=O)C3CCCC3)c12 (stereo not drawn),–,–,inactive
CC(=O)c1ccc(NC(=O)O[C@@H]2CO[C@H]3[C@@H]2OC[C@@H]3Nc2nccc(-c3ccco3)n2)cc1,22.4 µM (active),–,–
CC1=NS(=O)(=O)N(Cc2ccc(Cl)cc2)C=C1C(=O)O,–,-2.93%,–
COc1ccc(CN2CCC3(CC2)COc2ccccc2CN3)cc1,–,3.7%,–
COCc1nc2nccc(-c3ccccc3)n2n1,–,0.903%,–
Cc1ccc(NC(=O)c2cc(C(C)(C)C)nc3c2cnn3C)cc1,79.4 µM (active),–,–
COc1ccc(N2C(=O)CSC23CCN(C(=O)c2ccc(C)cc2)CC3)cc1,–,-82.5%,–
CN(C)C[C@@H]1CN(C)C[C@H]1NC(=O)c1ccnnc1,–,-2.4%,–
Cc1cccc(C(=O)N2CCC(CC(=O)NCc3ccccc3)C2)c1 (stereo not drawn),–,-0.159%,–
Cc1ccc(CCN2CCCCC23Cc2ccccc2CN(C(=O)CCCC(=O)O)C3)cc1 (stereo not drawn),–,–,inactive
